WT yeast gro inh: growth inhibition of WT strain, primary screen, mitochondrial fusion inhibitor project, WT and mutant strains, chemical genetic. mitochondrial fusion phenotypic screen. AID 1362, 2008. hit rate 2.1% among 190,000. inhibition, % at 10 µM; in the data active = inhibition above about 58%; tested in S. cerevisiae
L major viab: Leishmania major promastigote growth inhibition, primary screen; Leishmania major promastigotes, resazurin fluorescence viability; inhibition, % at 10 µM; hit rate 9% among 200,000; in the data active = inhibition above about 50%;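 note: promastigotes grown with compound for 44 hours at 28 °C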
CHOP inhibitor: inhibitors of CHOP promoter induction, primary screen, cell-based, unfolded protein response, luciferase reporter. CHO-K1 CHOP-promoter luciferase, tunicamycin-induced, 15-18 h. inhibition, % at 10 µM. hit rate 3.8% among 220,000. AID 2732, 2010;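 active = compounds that reduced the stress-induced luciferase reporter signal by more than about 70% of percent inhibition, limit read from the data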
RAM inhibit: inhibitors of the yeast RAM network, primary screen, dse1pr::URA3 reporter, 5-FOA selection | S. cerevisiae dse1pr::URA3 reporter, 5-FOA growth OD615, 2 d; analog-sensitive cbk1-as2 kinase mutant strain | inhibition, % at 50 µM | hit rate 1.8% among 190,000;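 active = inhibition above a set limit, 3 SD over mean compound inhibition, cut at about 8.4% in these data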;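 note: inhibition rescues growth on 5-FOA so higher OD means more RAM inhibition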
Each line names hits and unclear results; the compound was inactive in the other large screens; ! = repeats disagree. An excerpt weighted towards active compounds, which were near 13% of everything screened.

COc1ccc(C(=O)c2nc3ccccc3n2C(C)C)cc1	L major viab 51
Nc1cc(N2CCNCC2)ccc1[N+](=O)[O-]	none
Cc1c(C(=O)c2cccc3ccccc23)c2cccc3c2n1[C@H](CN1CCOCC1)CO3	none (no result: WT yeast gro inh, L major viab, RAM inhibit)
Cc1ncc([N+](=O)[O-])n1CCOC(N)=O	none (no result: WT yeast gro inh, L major viab, RAM inhibit)
O=Cc1cn(CCCOc2ccccc2)c2ccccc12	L major viab 65.8
CCOC(=O)C1CCCN(c2ccc([N+](=O)[O-])c3nonc23)C1 (stereo not drawn)	none
Cc1ccc(OCC(=O)N2CCN(Cc3ccc([N+](=O)[O-])cc3)CC2)cc1	none (no result: WT yeast gro inh, L major viab, RAM inhibit)
O=C(c1cc(C(=O)NCc2ccccc2)c(=O)n(Cc2ccccc2)c1)c1cc(Br)ccc1O	L major viab 99.4
CCOC(=O)C1=C(NC(=S)NC(=O)c2ccccc2)c2ccccc2CC12CCCC2	WT yeast gro inh 73
Cn1cc(C(=O)NP(=O)(N2CCOCC2)N2CCOCC2)c2ccccc21	none
O=C(Nc1ccc(Cl)cc1C(=O)c1ccccc1Cl)c1ccco1	none
O=c1[nH]c(=S)[nH]c(O)c1/C=N/N1CCOCC1	none (no result: WT yeast gro inh, L major viab, RAM inhibit)
Nc1nonc1C(=O)N/N=C/c1ccc([N+](=O)[O-])o1	L major viab 83
CCN1CCN(c2ccc(N)c(C)c2)CC1	none
CCOC(=O)N(C)c1ccc(C(O)(C(=O)OCC)C(F)(F)F)cc1 (stereo not drawn)	L major viab 98.7
COc1ccccc1OCCCn1cc(C=O)c2ccccc21	none
CCCCCn1c(N)c(C(=O)NCc2cccs2)c2nc3ccccc3nc21	none
Cc1ccc(C)c(OCC(=O)N2CCN(Cc3ccc4c(c3)OCO4)CC2)c1	none
C/C(=N\NC(=S)Nc1ccccc1)c1c(O)n(C)c(=O)n(C)c1=O	none
CSc1nnc(OC(=O)N(C)C)n1-c1ccc(Cl)cc1	none (no result: WT yeast gro inh, L major viab, RAM inhibit)
CCN(CC)c1ccc(C=C2C(=O)N(C)C(=S)N(C)C2=O)o1	L major viab 71.9
CCCCOc1ccc(CCN)cc1Cl	L major viab 89
CN1CCN(C(=O)COc2ccc(S(=O)(=O)N(C)Cc3ccccc3)cc2)CC1	none
Cc1ccsc1C(=O)C1CCCN(Cc2cccc(-n3cccn3)c2)C1 (stereo not drawn)	L major viab 57.6
Cc1cccc(OCC(=O)N2CCN(Cc3ccc([N+](=O)[O-])cc3)CC2)c1	L major viab 57.7
COc1ccc(OCC(=O)N2CCN(Cc3ccc4c(c3)OCO4)CC2)cc1	L major viab 64
CCN(C(=O)Oc1ccccc1)c1ccc(C(O)(C(=O)OC)C(F)(F)F)cc1 (stereo not drawn)	L major viab 99.4
Cc1ccc(O)c(C(=O)c2cc(C(=O)NCc3ccccc3)c(=O)n(Cc3ccccc3)c2)c1	L major viab 78.0
CCN1CCN(C(=O)COc2ccc(S(=O)(=O)N(C)Cc3ccccc3)cc2)CC1	L major viab 99
Cc1ccc(-n2c(O)c(C=NCCC3=CCCCC3)c(=O)[nH]c2=O)cc1	none
CC(C)(C)C(O)C(Oc1ccc(Cl)cc1)n1cncn1 (stereo not drawn)	L major viab 82
CCOC(=O)N(CC)c1ccc(C(O)(C(=O)OCC)C(F)(F)F)cc1 (stereo not drawn)	L major viab 98.3
Clc1ccc(COC(Cn2ccnc2)c2ccc(Cl)cc2Cl)c(Cl)c1 (stereo not drawn)	L major viab 99
CCN1CCN(Cc2ccc(OC(F)(F)F)cc2)CC1	L major viab 89
N=c1c2c(n(Cc3ccc(Cl)cc3Cl)c3c1CCC3)CCCC2	WT yeast gro inh 70, L major viab 100 (no result: CHOP inhibitor)
O=c1c2ccccc2nc(SCC2CCCCO2)n1-c1ccccc1 (stereo not drawn)	L major viab 76
CCOc1ccc2oc(C(=O)NN3C(C)CCCC3C)c(C)c2c1 (stereo not drawn)	none
CC(=O)OC1N=C(c2ccc(Cl)cc2)c2cc(Br)ccc2NC1=O (stereo not drawn)	none
O=C(c1ccccc1)c1cn(CC(=O)N2CCOCC2)c2ccccc12	none
CN(C)c1ccc(/C=C/c2cc[n+](C)c3ccccc23)cc1	WT yeast gro inh 78, L major viab 100
COc1ccccc1Cn1c(SCC(=O)C(C)(C)C)nc2cc(C(=O)N3CCC4(CC3)OCCO4)ccc2c1=O	L major viab 57, RAM inhibit 11
CNC(=O)N(C)c1ccc(C(O)(C(=O)OC)C(F)(F)F)cc1 (stereo not drawn)	none (no result: WT yeast gro inh, L major viab, RAM inhibit)
CC(C)(C)C(=O)Cn1c(NCCCl)nc2ccccc21	none
O=C(c1ccccc1F)c1cn(Cc2ccccc2)c2ccccc12	L major viab 54, RAM inhibit 11

Compound activity deposited in PubChem by several laboratories.
